Results reported in ChEMBL document CHEMBL1961873, “Compounds: GSK PKIS; Assays: Nanosyn kinase panel” (2012).

The molecules below were run against Tyrosine-protein kinase Fyn (Homo sapiens) (UniProt P06241). Conditions: at 1 µM.
Sequence of Tyrosine-protein kinase Fyn (Homo sapiens) (P06241 2-537 limits assumed): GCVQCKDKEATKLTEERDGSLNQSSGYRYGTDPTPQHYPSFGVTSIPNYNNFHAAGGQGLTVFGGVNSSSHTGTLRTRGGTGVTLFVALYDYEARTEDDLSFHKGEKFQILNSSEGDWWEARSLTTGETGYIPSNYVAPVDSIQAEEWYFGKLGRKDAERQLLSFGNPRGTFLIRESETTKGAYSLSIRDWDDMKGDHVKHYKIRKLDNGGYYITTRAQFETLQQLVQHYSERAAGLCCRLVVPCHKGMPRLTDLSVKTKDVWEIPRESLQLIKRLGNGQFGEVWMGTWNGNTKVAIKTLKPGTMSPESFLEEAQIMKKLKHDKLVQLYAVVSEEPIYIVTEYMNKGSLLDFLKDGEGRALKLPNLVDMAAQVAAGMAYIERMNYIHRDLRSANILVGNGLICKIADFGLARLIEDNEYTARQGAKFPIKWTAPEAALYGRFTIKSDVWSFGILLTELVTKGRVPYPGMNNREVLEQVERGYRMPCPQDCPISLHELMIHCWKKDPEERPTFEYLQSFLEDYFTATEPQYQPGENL
Work on `Cc1nc(-c2ccccc2)n2nc(NCCCN3CCOCC3)ncc12` yielded an inhibition of 4.98%. With `COc1cc(/C=N/Nc2ncnc3c2cnn3C(C)C)ccc1O` the inhibition was 40.2%. `COc1cccc(-n2nc(C)c3c(N/N=C(\C)c4ccncc4)ncnc32)c1` showed an inhibition of 4.54%. `Cc1ccc2c(-c3ccnc(Nc4ccc5c(c4)OCCO5)n3)c(-c3ccc(C(F)(F)F)cc3)nn2n1` showed an inhibition of 5.39%. Work on `COc1cc2ncnc(Nc3ccc4c(cnn4Cc4ccccc4)c3)c2cc1OC` yielded an inhibition of 35.7%. In the case of `Cc1ccc2c(-c3ccnc(Nc4cccc(C(F)(F)F)c4)n3)c(-c3ccccc3)nn2n1`, the inhibition is reported as 61%. In the case of `Cc1cc(O)cc(C)c1/C=C/c1cncc(C(=O)N(C)C)c1`, the inhibition is reported as 4.2%. `Nc1ccc(C#Cc2cncnc2Nc2ccc(OCc3cccc(F)c3)c(Cl)c2)cc1` gave an inhibition of 1.14%. `Nc1nccc(-c2c(-c3ccc(F)cc3)ncn2CCCN2CCOCC2)n1` gave an inhibition of 4.47%. For `N#Cc1cccc(Nc2nccc(-c3cnn4ncccc34)n2)c1`, the inhibition was 39.2%. `NC(=O)c1sc(-n2cnc3ccccc32)cc1OCc1ccccc1Br` showed an inhibition of 6.19%. Work on `CCS(=O)(=O)c1ccc(OC)c(Nc2nccc(N(C)c3ccc4c(C)n[nH]c4c3)n2)c1` yielded an inhibition of 65%. `O=C(Nc1ccc(Oc2ccc3[nH]c(NC(=O)c4ccco4)nc3c2)cc1)Nc1cc(C(F)(F)F)ccc1F` showed an inhibition of 19.9%. With `COC(=O)c1ccc2c(c1)C(=Cc1cc(Br)c(O)c(Br)c1)C(=O)N2` the inhibition was 22.5%. Molecule `CCOc1nccc2c1nc(-c1nonc1N)n2CC` has an inhibition of 3.27%. In the case of `COC(=O)Nc1nc2cc(Oc3ccc(NC(=O)Nc4cccc(Br)c4)cc3)ccc2[nH]1`, the inhibition is reported as 9.52%. With `CCn1c(-c2nonc2N)nc2c(C#CC(C)(C)O)nc(OCCNC)cc21` the inhibition was 4.65%. `NS(=O)(=O)c1cccc(-c2cc3ccncc3cc2OCc2ccccc2)c1` gave an inhibition of 4.87%. `NS(=O)(=O)c1ccc(N/N=C2\C(=O)Nc3ccc(Cl)cc32)cc1` showed an inhibition of 8.06%.
